# According to the supplement of paper PMC4723716:
# Test system: Plasmodium falciparum NF54 gametocytes
# Test: viability index relative to DMSO control (fraction); higher = less gametocyte killing
# Conditions: 12.5 µM, incubation time: 72 h
# Summary of the method: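 P. falciparum NF54 gametocytes at stages I–V were treated with compound at 12.5 µM for 72 hr at 37°C under low oxygen in serum-containing medium (0.50% gametocytemia, 1.25% hematocrit), then stained with MitoTracker Red CMXRos and imaged in serum-free medium containing 500 nM dye. The viability index is the gametocyte particle count divided by the plate mean of solvent-only wells.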
# [1] = gametocyte stage: Stage I viability index
# [2] = gametocyte stage: Stage II viability index
# [3] = gametocyte stage: Stage III viability index
# [4] = gametocyte stage: Stage IV viability index
# [5] = gametocyte stage: Stage V viability index
Compound,viability index [1],viability index [2],viability index [3],viability index [4],viability index [5]
COc1ccccc1N1CCN(C(CNS(=O)(=O)c2ccc(Cl)cc2)c2cccnc2)CC1 (stereo not given),0.188,0.564,1.04,0.815,0.912
CCN(CC)CCNc1ncnc2c1[nH]c1ccc(Cl)cc12,0.0354,0.373,0.818,0.763,0.451
O=C(Nc1ccsc1C(=O)NC1CCCCC1)c1ccc(F)cc1,0.93,0.729,0.965,0.933,0.945
O=C(Nc1ccc(Cl)cc1)N1CCN(c2ccc3nncn3n2)CC1,0.865,1.02,1.15,1.14,1.11
Cc1cc(Nc2ccc(OCc3ccccc3)cc2)nc2cc(O)ccc12,0.332,0.199,0.468,0.487,0.481
COc1ccc(C(C)=O)cc1N1C(=O)C2C(C1=O)C1(c3ccccc3)C(=O)C2(c2ccccc2)C(c2ccc(C)cc2)=C1c1ccc(C)cc1 (stereo not given),1.04,0.933,1.01,0.824,0.923
COc1ccc(-c2nonc2NC(=O)c2cccc(C)c2)cc1OC,0.62,0.55,0.571,0.769,0.571
COc1cccc(C=Cc2nc(=O)c3ccccc3o2)c1OC,0.751,0.717,0.809,0.948,0.967
CCN(CC)CCCNc1nc(-c2ccc(Cl)cc2)nc2ccccc12,0.693,0.751,1.01,0.903,0.956
C=C(C)CCC(C)N1CCC(N2CCC(C(=O)NCCc3ccccc3)CC2)CC1 (stereo not given),0.538,0.665,0.948,0.845,0.758
COc1cccc(C(=O)Nc2ccc(-c3nc4ccccc4[nH]3)cc2)c1,0.295,0.595,0.852,1.03,0.883
Oc1c(C(Nc2ccccn2)c2cccc(Oc3ccccc3)c2)ccc2cccnc12 (stereo not given),1.06,0.975,1.04,0.994,0.675
CCOC(=O)C1CCN(C(=O)CN2C(=O)c3ccccc3C2c2c[nH]c3ccccc23)CC1 (stereo not given),1.39,0.924,1.14,1.13,1.18
CCN(CC)CCNc1ncnc2c1[nH]c1ccc(Br)cc12,0.0398,0.36,0.635,0.641,0.396
Cc1ccc(C)c(Cn2c(N3CCC(C(=O)NCc4cccs4)CC3)nc3ccccc32)c1,0.741,0.378,0.438,0.342,0.221
CCOc1cccc(C(=O)Nc2ccc(-c3nc4ccccc4[nH]3)cc2)c1,0.0751,0.574,1.1,0.894,0.637
CCCCCCOC(=O)C1=C(C)NC(=O)NC1c1ccccc1F (stereo not given),0.924,0.896,1.03,1.04,1.13
C=CCc1c(C)nc2ccccc2c1O,0.92,0.671,0.798,0.793,1.05
O=c1cc(NC2CCN(CCCc3ccccc3)CC2)c2cc(Cl)ccc2o1,0.028,0.408,0.815,0.848,0.675
CCOC(=O)c1cnc2ccc(CC)cc2c1O,0.377,0.505,0.734,0.733,0.846

Compound,viability index [1],viability index [2],viability index [3],viability index [4],viability index [5]
CCC(c1ccccc1)c1nn2c(-c3cccs3)nnc2s1 (stereo not given),1.04,0.992,1.07,0.875,0.725
OC(CNC1CCCC1)Cn1c2ccccc2c2ccccc21 (stereo not given),0.0475,0.0783,0.181,0.286,0.22
O=C(Nc1ccc(-c2nc3cc(NC(=O)c4ccc(Cl)cc4)ccc3[nH]2)cc1)c1ccc(Cl)cc1,0.0481,0.00583,0.0176,0.00316,0
CCCCc1c(CCC)c(=N)c2ccccc2n1C,1.05,0.911,1,0.918,0.701
O=C1c2ccccc2-c2nnc(-c3ccc(Br)cc3)cc21,0.844,0.875,0.783,0.873,0.87
CCN1CCN(c2cc(C)c3cc(NC(=O)c4ccc(OC)c(OC)c4)ccc3n2)CC1,0.33,0.677,1.04,0.818,0.901
Cn1c(=O)n(C)c2cc(CNCCNc3ccnc4cc(Cl)ccc34)ccc21,0.49,0.57,0.597,0.75,0.494
CN1CCN(c2ccc(Nc3c4ccccc4nc4ccccc34)cc2)CC1,0.0453,0.0029,0.0523,0.146,0.121
Cc1ccc(-c2cc3nc4c(c(O)n3n2)CCCC4)cc1,0.537,0.804,0.894,0.766,0.857
CNCCCNc1ccnc2cc(Cl)ccc12,0.0398,0.291,0.704,0.875,0.747
CCCC(c1nnnn1C1CCCCC1)N1CCN(C(=O)c2ccco2)CC1 (stereo not given),1.04,0.976,1.01,1.02,1.16
COc1cccc(NC(=O)Cn2c(C)c(C#N)c3ccccc32)c1,0.0586,0.129,0.252,0.605,0.363
c1ccc(CNc2nc(Nc3ccccc3)nc3ccccc23)cc1,0.0367,0.211,0.586,0.563,0.481
CCOC(=O)c1cnc2ccc(OC)cc2c1Nc1ccc(N2CCN(C)CC2)cc1,0.0953,0.479,0.931,0.842,0.779
Cc1ccc(Nc2nc(NCCO)c3ccccc3n2)cc1C,0.0641,0.32,0.584,0.796,0.659
CCN1CCN(Cc2ccc(NC(=O)c3cc4ccc5cccnc5c4[nH]3)cc2)CC1,0.834,0.845,1.09,0.997,1.02
COc1ccc(N2CCN(C(CNC(=O)C3CCCCC3)c3ccc4c(c3)OCO4)CC2)cc1 (stereo not given),0.912,0.986,1.04,0.86,0.758
CCOC(=O)c1cn(CC)c2cc(N3CCCCC3)c(F)cc2c1=O,0.592,0.9,0.81,0.769,0.791
COc1ccc(-n2ccnc2SCC(=O)Nc2cc(C)ccc2C)c(OC)c1,1.07,0.949,0.975,0.939,0.989
CCCCCCc1cc2cc(-c3nc4ccccc4[nH]3)c(=Nc3ccccc3C)oc2cc1O,0.0472,0.138,0.501,0.601,0.506

Compound,viability index [1],viability index [2],viability index [3],viability index [4],viability index [5]
CC(Oc1ccc(NC(=O)c2cccs2)cc1)C(=O)c1ccc(Cl)cc1 (stereo not given),1.02,0.883,0.727,0.854,0.974
CCCc1c(CC)c(=N)c2ccccc2n1C,0.815,0.952,1.09,0.951,1.1
COc1cc(OC)c(N(C)C(=O)c2cc3c(s2)-c2ccccc2S(=O)(=O)C3)cc1Cl,0.00884,0.00676,0.0212,0.131,0.022
COc1ccc(C(=O)Nc2ccc(Cl)cc2C(=O)Nc2ccncc2)cc1,0.0232,0.557,0.915,0.763,0.692
O=C(c1ccccc1F)N(Cc1ccc(Cl)cc1)c1ccccn1,0.716,0.955,0.997,0.93,0.967
CCOC(=O)c1cnc2ccc(Cl)cc2c1NCCCN(C)C,0.309,0.59,0.989,1.03,0.844
CCCCOc1ccc(C(=O)Nc2cc(C)on2)cc1,1.02,0.815,0.973,0.942,0.78
Cc1ccc(Nc2nc(-c3ccccn3)cs2)cc1,0.193,0.22,0.109,0.173,0.121
CCOc1ccc(-n2cc(-c3ccccc3)c3c(SCc4cc(C)ccc4C)ncnc32)cc1,1.12,0.908,0.934,1.03,1.03
CCCCOC(=O)c1ccc(Nc2cc(C)nc3ccc(OC)cc23)cc1,0.0647,0.156,0.545,0.411,0.325
Cc1ccnc(NC(c2cccc(OCc3ccccc3)c2)c2ccc3cccnc3c2O)c1 (stereo not given),0.0271,0.015,0.0204,0.00316,0
CCOC(=O)c1c(C)n(-c2ccc(Cl)cc2)c2ccc(OC(=O)C=Cc3ccccc3)cc12,0.708,0.792,1.01,0.964,0.978
Cc1cccc(-n2ncc3c(=O)[nH]c(-n4nc(C)cc4NC(=O)c4cc5ccccc5o4)nc32)c1,0.466,0.473,0.792,0.9,0.791
Clc1ccc2[nH]c3c(NCCCN4CCOCC4)ncnc3c2c1,0.0298,0.444,0.979,0.918,0.813
CCOc1ccc(CCNC(=O)c2cccs2)cc1OCC,1.14,0.896,1.1,0.884,0.593
COc1ccc2c(=O)cc(C(Cl)(Cl)Cl)oc2c1,0.0166,0.146,0.512,0.623,0.56
O=C(O)C1Cc2c([nH]c3ccccc23)C(c2ccc(Cl)cc2Cl)N1 (stereo not given),1.04,0.891,1.08,1.05,0.967
CCOC(=O)c1cnc2c(C)cccc2c1Nc1ccc(C(C)=O)cc1,1.16,0.83,1.06,1.08,1.03
Oc1ccccc1CN1CCC2(CCCN(Cc3ccccc3F)C2)C1 (stereo not given),0.0166,0.161,0.509,0.657,1.07
CCOc1ccc(Nc2c3ccccc3nc3ccccc23)cc1,0.0245,0.165,0.444,0.351,0.584
